Growth inhibition, inhibition and outcome data for 19 compounds are collected here from PubChem BioAssay.

Unmarked numbers belong to inactive results. For some assays here: Entries with a potency or affinity are not part of this list. Calls of active or inactive are those of the source. Unless noted, how the calls were made is not given here.

A short description of test [1]: antimalarial activity against Dd2 strain (AID 2302;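 active means growth inhibition above 50% at the single 2 µM test dose, taken to imply half-maximal potency below 2 µM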;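 further: 0% = DMSO untreated growth and 100% = chloroquine plus artemisinin killed control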). Particulars: P. falciparum Dd2 in RBCs, LDH growth readout, 72 h; at 2 µM; stronger effect = higher value.
Test [2] in a line: HepG2 cytotoxicity, primary screen, cytotoxicity control for P. falciparum antimalarial project, cell-based, ATP luminescence (AID 2303;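 active means inhibition above 50%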;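 further: 0% = DMSO wells and 100% = digitonin-killed cells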). The settings on record: HepG2 viability, 24-48 h, at 10 µM, stronger effect = higher value.
Test [3] concerns the target L-lactate dehydrogenase (Plasmodium falciparum (isolate CDC / Honduras)) (UniProt Q27743). Nature of the test: PfLDH activity inhibition – cell lysate, 3D7 strain, counter-screen for P. falciparum growth inhibition project (AID 2304).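 Further: 0% = vehicle and 100% = reference inhibitor.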 The settings on record: P. falciparum 3D7 crude extract, LDH APAD/NBT absorbance; at 2 µM; stronger effect = higher value. (Counterscreens check selectivity or assay interference.)

Test [4] is described as follows: inhibition of 3D7 malaria parasite growth – strain 3D7 (AID 2306).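 Further: 0% = DMSO wells and 100% = chloroquine plus artemisinin control wells.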 The settings on record: P. falciparum 3D7 erythrocytic growth, LDH absorbance, 72 h; at 2 µM; stronger effect = higher value.
Test [5] deals with Calcium-dependent protein kinase 1 (Plasmodium falciparum (isolate 3D7)) (UniProt P62344). Nature of the test: PfCDPK1 kinase inhibitors, biochemical, TCAMS library (AID 1159585; cut-off not given, nearly all actives have IC50 up to about 0.98 µM;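 further: inhibitors leave more ATP so luminescence rises with inhibition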). The settings on record: recombinant PfCDPK1, Kinase-Glo ATP depletion luminescence. (In general: In Kinase-Glo more light means more ATP remaining.)
Test [6] deals with Plasmodium falciparum protein kinase 6 (PK6, PF3D7_1337100) (UniProt Q8IDW1). Nature of the test: PfPK6 kinase inhibitors, biochemical, TCAMS library (AID 1159586). The settings on record: recombinant PfPK6, Kinase-Glo ATP depletion luminescence.
The target in test [7] is Protein kinase 7 (PK7), Plasmodium falciparum 3D7 (PF3D7_0213400) (UniProt Q7YTF7). Nature of the test: inhibition of Plasmodium PK7 catalytic activity – biochemical, TCAMS antimalarial set, Kinase-Glo luminescence (AID 1159587). The settings on record: recombinant PfPK7, Kinase-Glo ATP depletion luminescence.
Test [8] deals with Calcium-dependent protein kinase 4 (Plasmodium falciparum (isolate 3D7)) (UniProt Q8IBS5). Kind of test: PfCDPK4 kinase inhibitors, biochemical, TCAMS library (AID 1159588; cut-off not given, nearly all actives have IC50 up to about 0.91 µM). Particulars: recombinant PfCDPK4, Kinase-Glo ATP depletion luminescence.
Sequence of Calcium-dependent protein kinase 4 (Plasmodium falciparum (isolate 3D7)) (Q8IBS5 whole entry, looked up): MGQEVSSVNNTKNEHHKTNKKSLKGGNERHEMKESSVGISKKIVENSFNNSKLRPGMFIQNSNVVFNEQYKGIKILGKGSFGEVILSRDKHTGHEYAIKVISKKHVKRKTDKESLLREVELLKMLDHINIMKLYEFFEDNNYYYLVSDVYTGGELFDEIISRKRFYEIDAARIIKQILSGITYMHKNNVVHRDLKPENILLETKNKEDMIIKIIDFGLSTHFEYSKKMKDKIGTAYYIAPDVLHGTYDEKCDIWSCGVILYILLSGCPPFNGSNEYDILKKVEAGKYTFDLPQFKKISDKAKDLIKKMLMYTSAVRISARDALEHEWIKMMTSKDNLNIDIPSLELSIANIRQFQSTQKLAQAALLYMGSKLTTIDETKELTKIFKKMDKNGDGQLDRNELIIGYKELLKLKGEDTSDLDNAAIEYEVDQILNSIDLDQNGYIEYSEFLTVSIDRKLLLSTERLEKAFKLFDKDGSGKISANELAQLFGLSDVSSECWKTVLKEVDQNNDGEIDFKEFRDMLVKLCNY

Sequence of Protein kinase 7 (PK7), Plasmodium falciparum 3D7 (PF3D7_0213400) (Q7YTF7 1-343): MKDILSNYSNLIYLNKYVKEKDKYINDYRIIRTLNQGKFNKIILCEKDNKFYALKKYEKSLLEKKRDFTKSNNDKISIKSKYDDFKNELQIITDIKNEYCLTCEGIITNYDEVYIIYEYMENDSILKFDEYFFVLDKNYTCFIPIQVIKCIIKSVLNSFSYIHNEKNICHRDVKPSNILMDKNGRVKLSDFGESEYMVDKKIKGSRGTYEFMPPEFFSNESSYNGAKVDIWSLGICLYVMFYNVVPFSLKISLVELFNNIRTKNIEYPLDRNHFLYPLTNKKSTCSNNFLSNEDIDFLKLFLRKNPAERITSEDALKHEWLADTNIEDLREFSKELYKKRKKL
Sequence of Plasmodium falciparum protein kinase 6 (PK6, PF3D7_1337100) (Q8IDW1 1-305): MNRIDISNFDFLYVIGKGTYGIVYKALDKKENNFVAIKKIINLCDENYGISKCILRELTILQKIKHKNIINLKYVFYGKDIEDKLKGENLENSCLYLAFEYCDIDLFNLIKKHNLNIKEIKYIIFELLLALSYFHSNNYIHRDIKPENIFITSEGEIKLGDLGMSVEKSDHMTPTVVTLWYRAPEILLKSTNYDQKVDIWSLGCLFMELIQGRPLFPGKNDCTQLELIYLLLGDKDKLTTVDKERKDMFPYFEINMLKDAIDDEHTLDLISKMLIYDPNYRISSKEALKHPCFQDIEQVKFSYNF
Sequence of L-lactate dehydrogenase (Plasmodium falciparum (isolate CDC / Honduras)) (Q27743 whole entry, looked up): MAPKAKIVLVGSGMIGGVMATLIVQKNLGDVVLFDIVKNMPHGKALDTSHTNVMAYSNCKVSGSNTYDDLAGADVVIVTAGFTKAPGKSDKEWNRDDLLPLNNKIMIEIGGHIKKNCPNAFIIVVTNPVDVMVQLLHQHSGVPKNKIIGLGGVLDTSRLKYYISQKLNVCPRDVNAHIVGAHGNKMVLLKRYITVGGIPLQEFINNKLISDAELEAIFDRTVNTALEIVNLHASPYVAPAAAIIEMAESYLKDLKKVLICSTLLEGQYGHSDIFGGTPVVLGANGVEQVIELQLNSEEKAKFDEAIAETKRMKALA
Sequence of Calcium-dependent protein kinase 1 (Plasmodium falciparum (isolate 3D7)) (P62344 whole entry, looked up): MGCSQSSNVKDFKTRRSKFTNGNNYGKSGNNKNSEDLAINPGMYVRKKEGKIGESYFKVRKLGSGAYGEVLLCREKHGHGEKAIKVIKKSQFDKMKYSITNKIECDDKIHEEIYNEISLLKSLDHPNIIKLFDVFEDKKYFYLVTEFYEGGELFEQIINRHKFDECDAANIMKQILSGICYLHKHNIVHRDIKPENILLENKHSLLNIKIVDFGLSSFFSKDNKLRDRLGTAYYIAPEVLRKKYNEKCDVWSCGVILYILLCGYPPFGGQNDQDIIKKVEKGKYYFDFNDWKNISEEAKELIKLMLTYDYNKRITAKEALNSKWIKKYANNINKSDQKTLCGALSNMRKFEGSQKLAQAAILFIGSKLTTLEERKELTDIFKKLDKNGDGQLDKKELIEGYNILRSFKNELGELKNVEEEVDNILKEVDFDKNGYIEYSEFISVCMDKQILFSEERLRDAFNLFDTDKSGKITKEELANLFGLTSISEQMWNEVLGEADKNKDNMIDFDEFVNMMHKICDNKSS

On to `CC(C)CCNc1nc(NCCc2ccccc2)c2cc(O)ccc2n1`, for which the growth inhibition in test [1] was 97% (active); in test [4] it was 101% (active). In addition, the inhibition (as a rule, the relative decrease from the control value, in per cent) in test [2] is 6%; in test [3], 7%. In addition, the outcome in test [5], in test [6], in test [7] and in test [8] was inactive.
For `C=C(C)C1CC=C(CN2CCC(N3CCc4cc(NC(=O)c5cc(C)on5)ccc43)C2)CC1` (configuration not stated), the figures for the growth inhibition in test [1] and in test [4] were 95% (active) and 90% (active), respectively. In addition, the inhibition in test [2] is 26%; in test [3], 0%. Further, the outcome in test [5], in test [6], in test [7] and in test [8] was inactive.
Take `CC(C)(C)c1ccc(-c2cc3c(ccc4nc(N)nc(N)c43)[nH]2)cc1`: the growth inhibition was 100% (active) in test [1] and 101% (active) in test [4]. For the same compound, the values for the inhibition in test [2] and in test [3] were 100% (active) and 5%, respectively. In addition, the outcome in test [5], in test [6], in test [7] and in test [8] was inactive.
With `CC(C)C1=NCc2ccc([N+](=O)[O-])cc2C(=O)N1`, the growth inhibition is -1% in test [1] and 98% (active) in test [4]. In addition, the values for the inhibition in test [2] and in test [3] were 6% and 4%, respectively. Moreover, the outcome in test [5], in test [6], in test [7] and in test [8] was inactive.
As to `O=c1ccc(CNc2nc(NCCc3ccccc3)nc3cc(Cl)ccc23)c[nH]1`, the growth inhibition was 78% (active) in test [1] and 95% (active) in test [4]. For the same compound, the inhibition is 21% in test [2] and 3% in test [3]. Also, the result in test [5], in test [6], in test [7] and in test [8] was inactive.
Regarding `CCOc1ccccc1CNc1nccc(NCc2ccc(Cl)cc2Cl)n1`, the growth inhibition in test [1] was 58% (active); in test [4] it was 83% (active). For the same compound, the inhibition in test [2] is 26%; in test [3], -3%. In addition, the outcome in test [5], in test [6], in test [7] and in test [8] was inactive.
In the case of `FC(F)(F)c1cc(CNCCCNc2nc3ccncc3[nH]2)ccc1Cl`, the growth inhibition in test [1] was 15%; in test [4] it was 99% (active). Further, the inhibition in test [2] is 11%; in test [3], 2%. For the same compound, the outcome in test [5], in test [6], in test [7] and in test [8] was inactive.
As for `Cc1noc(C)c1-c1cccc(CNCc2cccc(-c3ccc(-c4nc5ccc(C(F)(F)F)cc5[nH]4)s3)c2)c1`, the growth inhibition is 95% (active) in test [1] and 100% (active) in test [4]. The inhibition in test [2] was 23%; in test [3], 0%. For the same compound, the outcome in test [5], in test [6], in test [7] and in test [8] was inactive.
For the compound `CCc1cn2c3c(cc(C(=O)N[C@@H](Cc4ccccc4)[C@H](O)CNC4CCCCC4)cc13)N(C)S(=O)(=O)C2`, the growth inhibition in test [1] and in test [4] was 99% (active) each time. Further, the figures for the inhibition in test [2] and in test [3] were 20% and 0%, respectively. The outcome in test [5], in test [6], in test [7] and in test [8] was inactive.
On to `Cc1cccc2[nH]c(-c3cccc(-c4ccc(NC(=O)CN5CCN(C)CC5)cc4)c3)nc12`, for which the growth inhibition in test [1] was 99% (active); in test [4], 101% (active). Further, the results for the inhibition in test [2] and in test [3] were 45% and -8%, respectively. Moreover, the outcome in test [5], in test [6], in test [7] and in test [8] was inactive.
`Clc1ccc(-c2cc3c(NCc4ccncc4)nccc3s2)cc1`: the growth inhibition in test [1] was 8%; in test [4] it was 98% (active). Besides, the inhibition is 26% in test [2] and -1% in test [3]. In addition, the result in test [5], in test [6], in test [7] and in test [8] was inactive.
`CNCCCNCc1ccc(-c2ccc(F)c(Cl)c2)o1`: the results for the growth inhibition in test [1] and in test [4] were 12% and 100% (active), respectively. Moreover, the inhibition in test [2] was 22%; in test [3], 0%. Also, the outcome in test [5], in test [6], in test [7] and in test [8] was inactive.
As for `COc1cc2nc(N3CCC(CNC(=O)c4cccc5cc[nH]c45)CC3)nc(N)c2cc1OC`, the growth inhibition was 24% in test [1] and 98% (active) in test [4]. For the same compound, the inhibition was 33% in test [2] and -3% in test [3]. Also, the outcome in test [5], in test [6], in test [7] and in test [8] was inactive.
On to `Nc1cc(-c2ccc(Br)cc2O)nc2ccccc12`, for which the results for the growth inhibition in test [1] and in test [4] were 50% (active) and 100% (active), respectively. Besides, the inhibition in test [2] was 23%; in test [3] it was 0%. Moreover, the outcome in test [5], in test [6], in test [7] and in test [8] was inactive.
With `CSc1ccc(CN2CCC(NC(=O)c3ccc(-c4ccc(N(C)C)cc4)s3)CC2)cc1`, the growth inhibition in test [1] was 26%; in test [4], 86% (active). In addition, the results for the inhibition in test [2] and in test [3] were 30% and -2%, respectively. For the same compound, the result in test [5], in test [6], in test [7] and in test [8] was inactive.
Turning to `Cc1cc(=O)c(-c2ccc(OCc3ccc(OC(F)(F)F)cc3)cc2)c(C)[nH]1`, the figures for the growth inhibition in test [1] and in test [4] were 92% (active) and 97% (active), respectively. In addition, the inhibition in test [2] and in test [3] was 3% in each case. Also, the outcome in test [5], in test [6], in test [7] and in test [8] was inactive.
Turning to `O=S(=O)(NC1CCN(c2ccnc3cc(Cl)ccc23)C1)c1ccc(C(F)(F)F)cc1` (configuration not stated), the growth inhibition in test [1] is 98% (active); in test [4] it was 100% (active). For the same compound, the inhibition in test [2] is 20%; in test [3] it was 2%. Besides, the result in test [5], in test [6], in test [7] and in test [8] was inactive.
Regarding `CCCNC[C@@H](O)[C@H](Cc1ccccc1)NC(=O)c1cc(NCC)cc(N2CCCCS2(=O)=O)c1`, the growth inhibition was 74% (active) in test [1] and 97% (active) in test [4]. Further, the inhibition in test [2] was 0%; in test [3] it was -3%. In addition, the outcome in test [5], in test [6], in test [7] and in test [8] was inactive.
As for `Cc1c(Cc2ccccc2)c(=O)oc2c(C)c3c(cc12)CN(CC(C)c1ccccc1)CO3` (configuration not stated), the growth inhibition in test [1] and in test [4] was 98% (active) in each case. Also, the values for the inhibition in test [2] and in test [3] were 1% and -1%, respectively. Further, the result in test [5], in test [6], in test [7] and in test [8] was inactive.
